# Reference: PubChem BioAssay (NCI)
# About 83,000 compounds went through this panel and 20% of them were active in at least one assay; those are over-represented in the sample as a whole.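 The endpoint reported here, percent growth, reads 100 for growth as untreated, 0 for no net growth and -100 for all cells dead.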 Active and inactive are the calls of the source. The calls were made as follows: active = growth percent below 10; inactive = the rest.
# System: HL-60(TB) leukemia
# Assay: NCI-60 one-dose screen, 48 h (100 = growth as untreated, 0 = no growth, -100 = all killed)
# Conditions: 10 µM unless noted
row,Structure (SMILES),growth
1,O=C(CSc1nc2ccccc2[nH]1)Nc1cccc(Cl)c1,102% (inactive)
2,O=c1cc(-c2ccccc2)nc(SCc2nc3cc(Cl)c(Cl)cc3[nH]2)[nH]1,101% (inactive)
3,O=c1ccn(C2OC(F)(CO)C(O)C2F)c(=O)[nH]1 (stereo not given),114% (inactive)
4,O=C(Nc1cc(-c2cccnc2)nc(NCCCN2CCOCC2)n1)c1cc(Br)cc(C(F)(F)F)c1,48.5% (inactive)
5,CCOc1cc2c(cc1OCC)C(c1cc(OC)c(O)cc1Cl)NCC2 (stereo not given),91.7% (inactive)
6,COC(=O)[C@H](Cc1cn(C)cn1)NC(=O)[C@H](C)NC(=O)Nc1cc(C(F)(F)F)cc(C(F)(F)F)c1,-70.4% [100 µM] (active)
7,C=CCn1c(SCC(=O)Nc2ccc(/C(C)=N\O)cc2)nnc1-c1cc(-c2ccc(OC)cc2)nc2ccccc12,-39.2% (active)
8,COC(=O)[C@H]1Cc2c([nH]c3ccccc23)[C@H](c2ccc3c(c2)OCO3)N1,98.6% (inactive)
9,CCCCCCCCN(CCCCCCCC)C(=O)CCl,105% (inactive)
10,COc1ccc(/C=C/C(=O)c2ccc(Nc3nc(Nc4ccc(F)cc4)nc(Nc4ccc(Cl)cc4)n3)cc2)cc1,-0.226% (active)
11,COc1cc(C(=O)N2CCN(c3cc4c(cc3F)c(=O)c(C(=O)NO)cn4C3CC3)CC2)cc(OC)c1OC,101% (inactive)
12,Cc1c(O)c(O)cc2c3c(oc12)CC(c1ccc2c(c1)OCO2)CC3=O (stereo not given),73.7% (inactive)
13,CC(C)(Cl)CCC1=C(Cl)C(=O)c2ccccc2C1=O,-10.1% (active)
14,COc1cc(/C=C/c2nc(Nc3ccc(S(=O)(=O)Nc4cc(C)on4)cc3)c3ccccc3n2)ccc1O,27.4% (inactive)
15,O=C(Nc1ccc2ncnc(Nc3cccc(C(F)(F)F)c3)c2c1)c1cccs1,47.9% (inactive)
16,CC(=O)N(C(C)=O)c1ccc(C)cc1,92.9% (inactive)
17,CCC1CCCCN1C(=S)N/N=C(\C)c1ccccn1 (stereo not given),8.04% (active)
18,CC(CN1CCN(C)CC1)CN1c2ccccc2Sc2ccc(C(F)(F)F)cc21 (stereo not given),40.4% (inactive)
19,O=C(/C=C/c1ccc(F)cc1)Nc1ncc(Cc2ccc(F)cc2)s1,-26.6% (active)
20,O=C1NC(=O)C(Cc2ccc(OCc3ccc(-c4cc(F)c(F)c(F)c4)cc3)cc2)S1 (stereo not given),106% (inactive)

row,Structure (SMILES),growth
1,COc1ccc(-c2cc(-c3ccc(N(C)C)cc3)c(C#N)c(N3CCCC3)n2)cc1,67.2% (inactive)
2,O=c1c2c3c(sc2n2cnnc2n1Cc1ccccc1)CCCC3,84.3% (inactive)
3,CCc1c(C)c2ccc(O)c(-c3cc(-c4ccccc4)c(C#N)c(=O)[nH]3)c2oc1=O,109% (inactive)
4,CC1(C)CNC(=O)N1,101% (inactive)
5,O=Nc1c(-c2c(O)[nH]c3ncccc23)[nH]c2ccccc12,125% (inactive)
6,O=C(O)C(=O)O,151% (inactive)
7,O=C(Nc1ccccc1)OCC1OCOC(COC(=O)Nc2ccccc2)C1OC(=O)Nc1ccccc1 (stereo not given),122% (inactive)
8,CCS(=O)(=O)N1CCN(c2ccc(Nc3ncc(C(N)=O)c(NC4CC4)n3)cc2)CC1,71.2% (inactive)
9,O=C(c1ccccc1)C(Nc1ccccc1)c1ccccc1 (stereo not given),84% (inactive)
10,CCCn1cc(/C=N\N=C2\C(=O)Nc3ccc(C)cc32)c2ccccc21,-22.6% (active)
11,COc1cc(C2CC(=O)Nc3c2c(C)nn3-c2nc3ccccc3[nH]2)cc(OC)c1OC (stereo not given),108% (inactive)
12,C#CCCCCCCC[C@@H]1OC(=O)[C@H]([C@@H](C)CC)NC(=O)[C@@H]([C@@H](C)CC)NC(=O)CC(=O)[C@@H]1C,107% (inactive)
13,C[n+]1c(/C=C/c2c(O)ccc3ccccc23)ccc2ccccc21,17.9% (inactive)
14,Cn1cnc([N+](=O)[O-])c1/C=C1\Oc2ccc(Br)cc2C1=O,75.5% (inactive)
15,CC(=Nc1ccc(N(C)C)cc1)c1ccccc1,26.1% (inactive)
16,CC1CCC2C(C)(C)C3CC12CC1OC13C (stereo not given),125% (inactive)
17,Cc1ccc(C(=O)COc2cccc(/C=C3\Oc4ccccc4C3=O)c2)cc1,78.7% (inactive)
18,CCCCCCCCCCCCCC1=NCCN1CCO,2.28% (active)
19,COc1cc2nc(Cl)nc(Nc3cccc(C(=O)/C=C/c4ccc(Cl)cc4)c3)c2cc1OC,51.7% (inactive)
20,CCN(CC)c1ccc(/C=N/NC(=O)CSc2nc3ccccc3c(=O)n2Cc2ccc(S(N)(=O)=O)cc2)c(O)c1,-19.7% (active)
